Experimental data reported in PubChem BioAssay (NCI).
This is part of a sample that, as a whole, favours compounds with a hit. Of some 83,000 tested, about 20% had one in any assay.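 Step 1: grow cells in 96-well plates. Step 2: add test compound at a single concentration. Step 3: incubate 48 h. Step 4: record percent growth.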 Unmarked numbers belong to inactive results. Activity calls are given as the source filed them.

The molecules below were run on A549/ATCC NSCLC (assay: NCI-60 one-dose screen, 48 h (100 = growth as untreated, 0 = no growth, -100 = all killed)). Settings: 10 µM unless noted.
Protocol: Growth inhibition of the A549/ATCC human Non-Small Cell Lung tumor cell line is measured as a screen for anti-cancer activity. Cells are grown in 96 well plates and exposed to the test compound for 48 hours. Compounds are tested at a single concentration, which is 10^-5 M for most compounds. The reported endpoint is percent growth (GI% or GIPRCNT), where numbers from 0 - 100% represent growth inhibition, and numbers from -100% - 0 represent cell death. For example, a value of 40 represents 60% growth inhibition. A value of 0 means no net growth occurred over the course of the experiment. A value of -40 indicates 40% of cells at the beginning of the experiment died by the end of the experiment. A value of -100 means all cells are dead at the end of the experiment.
NCI-60 Human Tumor Cell Lines Screen was performed using the standard one-dose NCI protocol, which is described in more detail at https://dtp.cancer.gov/discovery_development/nci-60/default.htm.
Compounds with GIPRCNT values below 10 were considered active. Activity score was based on GIPRCNT using the following formula: […]
Score is 0 for GIPRCNT values of 100 or above, 50 for GIPRCNT values of 0, and 100 for GIPRCNT values of -100.
Work on `COc1ccc(NC(=O)c2c(Nc3ccc(OC)cc3OC)n[nH]c2N)c(OC)c1` yielded a growth of 96.8%. With `CCCCCCCCC(C)OC(=O)c1nn(C(C)=O)c2ccccc12` (stereo not given) the growth was 94.1%. For `C=C1CCC2C3(C)COC(c4c(OC)cccc4OC)OC3CCC2(C)C1C/C=C1/C(=O)OCC1O` (stereo not given), the growth was 47.9%. With `CCOC(=O)c1ccc2c(c1)c1c(C)c3cccnc3c(C)c1n2C` the growth was 67.7%. `O=C(Nc1ccncc1)C(=O)c1cn(S(=O)(=O)c2ccc(Cl)cc2)c2ccccc12` showed a growth of 73.9%. In the case of `COc1ccc(Nc2[nH]n3c(=O)cc(-c4ccccc4)nc3c2C(=O)Nc2ccc(C)cc2)c(OC)c1`, the growth is reported as 88.7%. `O=[N+]([O-])c1cccc(-c2nc3sccn3c2-c2ccnc(NCCCNS(=O)(=O)c3ccc(Cl)cc3)n2)c1` was tested, and the growth was 43.1%. In the case of `COc1ccc(S(=O)(=O)NCCCNc2nccc(-c3c(-c4cccc([N+](=O)[O-])c4)nc4sccn34)n2)cc1`, the growth is reported as 52.2%. Work on `COc1cc(Nc2ncccc2C(=O)NCc2cn(Cc3cccc(Oc4ccccc4)c3)nn2)cc(OC)c1` yielded a growth of 38.6%. With `COc1cc(C(=O)/C=C/c2ccc3nc(-c4cc(F)cc(F)c4)sc3c2)cc(OC)c1OC` the growth was 94.2%. Molecule `N/C(=N\C(N)=N\c1nc2ccccc2s1)c1ccncc1` has a growth of 89.3%. `COc1cc(Nc2nc(N[C@H]3CCCC[C@@H]3N)nc3cc[nH]c(=O)c23)cc(OC)c1` showed a growth of 19.1%. In the case of `COc1ccc(S(=O)(=O)NCCCNc2nccc(-n3ccc4cccnc43)n2)cc1`, the growth is reported as 83%. `C=C1C(=O)O[C@@H]2[C@@H]3O[C@@](C)(CC/C=C(\C)CCC[C@@H]2C)[C@H](O)C[C@@H]13` showed a growth of 95.3%. Work on `CCCCOc1ccc(/C=C2/SC(N3CCCC3)=NC2=O)cc1` yielded a growth of 94.7%. `COc1cc2c(c(OC)c1OC)-c1ccc(N)c(=O)cc1[C@@H](NC(C)=O)CC2` showed a growth of 21.3%. With `C=C[C@@H]1C[C@H](O)Cc2c(C)cc(C)cc2N1` the growth was 98.3%. `COc1ccc(/C=C(\C#N)c2cc(OC)c3c(c2)OCO3)cc1` gave a growth of 15.4%. `CCOC(=O)NNC(=S)Nc1ccccc1` was tested, and the growth was 96.3%. Molecule `Cc1ccc(S(=O)(=O)Nc2c(Br)cc(Br)cc2C(N)=O)cc1` has a growth of 117%. Work on `COc1ccc2c(c1)OC1=C(C(=O)OC1)C2c1cc(OC)c2c(c1)OCO2` (stereo not given) yielded a growth of 14.4%. For `Nc1nc(=O)c2ccccc2s1`, the growth was 111%. Molecule `O=C1NC(=C(Cl)Cl)/C(=N/S(=O)(=O)N2CCC(C3(C(F)(F)F)N=N3)CC2)N1` has a growth of 106%. With `C=COC(=O)CCCCCCCCC` the growth was 108%. Molecule `Nc1ccc(C(=O)CSc2nc3ccccc3[nH]2)cc1` has a growth of 99.8%. `O=C1NN(C(=O)c2ccc(Cl)cc2)C(c2ccccc2)=N/C1=C\c1cn(-c2ccccc2)nc1-c1ccccc1` was tested, and the growth was 88%. With `COc1cccc(/C=C/C(=O)Nc2cc(OC)c3c(c2)OCO3)c1` the growth was 98.3%. Molecule `N=C(N)c1ccc(-c2ccc(-c3ccc(-c4cccs4)s3)s2)cc1` has a growth of 14%. With `Cc1ccc(Cc2c(C=O)nc(N)[nH]c2=O)c2ccccc12` the growth was 86.6%. With `O=c1ccn(C2CC(O)C(O)C(CO)O2)c(=O)[nH]1` (stereo not given) the growth was 118%. For `COc1cc(Cn2cc3c(c2)-c2oncc2CC3)cc(OC)c1OC`, the growth was 29.6%. `CC(=O)Oc1csc(N(C(C)=O)c2cc(C(=O)O)cc(C(=O)O)c2)n1` was tested, and the growth was 97.1%. With `O=C(CSc1nc2ccccc2[nH]1)Nc1ccc(-c2nc3ccccc3s2)c(Cl)c1` the growth was -33.7% (active). `COc1ccc2c(c1)NC1=C(C(=O)OC1)C2c1cc(OC)c2c(c1)OCO2` (stereo not given) gave a growth of 12%. For `CN1CCN(Cc2ccc(NC(=O)c3nc4ccc5[nH]ncc5c4c4c3CCC4)cc2C(F)(F)F)CC1`, the growth was -71.6% (active). `Cc1ccc(S(=O)(=O)NCCNc2nccc(-c3c(-c4cccc(N)c4)nc4sccn34)n2)cc1` was tested, and the growth was 87.4%. `NC(=O)CCCN1C/C(=C\c2ccccc2)C(=O)c2ccccc21` was tested, and the growth was 95.1%. Work on `Cc1ccc(/C=C2\CN(C(=O)CCN3CCC(=NO)CC3)C/C(=C\c3ccc(C)cc3)C2=O)cc1` yielded a growth of 50.8%. In the case of `O=C([O][Sn]([O]C(=O)c1ccccn1)([c]1ccccc1)[c]1ccccc1)c1ccccn1`, the growth is reported as 103%. Work on `O=C(O)/C=C/C(=O)c1ccc(Cl)cc1` yielded a growth of 95.3%.
